# Assay outcomes (PubChem BioAssay)
# An excerpt weighted towards active compounds, which were near 3.1% of everything screened.
# Tau fluor counter – counter-screen for tau fibril formation inhibitors | tau K18 P301L Alexa594 fluorescence, heparin fibrillization | Potency, µM (series often up to 57.7 µM), without a hit: top-dose activity change, negative = decrease | 280,000 tested, 0.93% active | AID 1463; note: nearly all actives have a fitted effect of over 55% in size
#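 Human K18 P301L tau (15 uM unlabeled plus 0.24 uM Alexa 594-labeled, final) in 100 mM sodium acetate pH 7 was mixed with compound and 20 uM heparin and incubated 6 hr at 37 C.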
# TRb SRC2 PPI – inhibitors of human thyroid hormone receptor beta-SRC2 interaction. P10828. TRbeta-SRC2 peptide binding, fluorescence polarization; receptor liganded with 1 µM T3. Potency, µM (titrated, usually from 106 µM), for inactives: at the top dose activity change, negative = inhibition, usual class: inhibitors. 280,000 tested, 0.065% active. AID 1469;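 note: plate controls were bound peptide for no effect and peptide without receptor for full effect; nearly all actives have a fitted effect of over 50% in size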
#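 Polarization signal, normalized between peptide-alone and full complex controls, measured compound effects on T3-liganded human TRb LBD (0.6 uM) binding 20 nM Texas Red SRC2 peptide after 5 hr.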
# Tau fibril ThT – tau fibrillization inhibition (ThT binding); AID 1460; 270,000 tested, 2.1% active; Potency, µM (top dose mostly 57.4 µM), for inactives: at the highest dose activity, negative = inhibition, actives largely listed as inhibitors; P10636; recombinant tau K18 P301L, heparin-induced fibrillization, ThT fluorescence; note: nearly all actives have a fitted effect of over 55% in size
# Target sequence (P10636 561-689 P618L limits assumed): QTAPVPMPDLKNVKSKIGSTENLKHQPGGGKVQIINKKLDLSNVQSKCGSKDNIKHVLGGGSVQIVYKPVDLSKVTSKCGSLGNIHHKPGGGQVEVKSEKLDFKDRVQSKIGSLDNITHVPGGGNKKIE
#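 Aggregation was driven by heparin (20 uM final) acting on recombinant tau […] bearing P301L in 100 mM sodium acetate pH 7; fibrils were detected with Thioflavin T.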
# TR SRC2 fluor cs – counter-screen for TRb-SRC2 inhibitors: fluorescence interference | 280,000 tested, 0.29% active | TRb/SRC2 Texas Red total fluorescence interference | AID 1479 | Potency, µM (series often up to 106 µM), without a hit: at the top dose fluorescence change, negative = quenching; active = well fitted curve in either direction with a large enough effect; inconclusive = small, poorly fitted or top-dose-only effect
#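 Human TRb ligand-binding domain at 0.6 uM with 20 nM Texas Red SRC2 peptide in Tris buffer containing 1 uM T3 and 5% DMSO, incubated with compound 5 h at ambient temperature. Total fluorescence (555/632 nm) calculated as parallel + 2 × perpendicular.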
# Tau fibril FP – inhibitors of human tau fibril formation. AID 1468. 280,000 tested, 0.39% active. K18 P301L tau heparin fibrillization, Alexa594 FP, 6 h. Potency, µM (highest dose often 57.7 µM), without a hit: at the top dose activity, negative = inhibition, actives largely listed as inhibitors; note: nearly all actives have a fitted effect of over 55% in size
#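 Heparin (20 uM) drove fibril formation of recombinant tau K18 P301L, 15 uM unlabeled with 0.24 uM Alexa 594 label, for 6 hr at 37 C in 100 mM sodium acetate pH 7. Fluorescence polarization (555/632 nm) read 1 hr after 30 uM ThT.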
# Active calls of the source: *; u = inconclusive; x = no result shown; [ ] = remark or other dose. Unless noted, calls come from the whole dose curve; as a rule, active = well fitted curve in the direction sought with a large enough effect; inconclusive = small, poorly fitted or top-dose-only effect, or another doubt; inactive = no such curve, though single readings can be large; an effect the other way counts as inactive or inconclusive. Unless noted, % is set by controls: 0 for no effect and ±100 for the full control effect; potency is the fitted concentration of half-maximal effect.
SMILES,Tau fluor counter,TRb SRC2 PPI,Tau fibril ThT,TR SRC2 fluor cs,Tau fibril FP
Cl[Si](Cl)(c1ccccc1)c1ccccc1,x,0%[201 µM],x,-1%[201 µM],x
CCOc1ccccc1NC(=O)Cn1c(=O)n(CC(=O)NCc2ccccc2Cl)c(=O)c2sccc21,-7%,-7%,11%,15%,-15%
CCN(CC)c1cc(C)nc2nc(-c3ccc(C)cc3)nn12,3%,-6%,-9%,0%,-2%
C=CS(=O)(=O)c1sc(Cl)c(N2CCOCC2)c1[N+](=O)[O-],u,-10%,3.5µM*,-1%,-2%
COc1cc(/C=C2\SC(c3ccc(C)cc3)=NC2=O)ccc1O,u,-2%,14µM*,-6%,u
Cc1cccc(N2CCN(c3ccc(C(=O)O)cc3NC(=O)c3cccc(Cl)c3)CC2C)c1 (stereo not given),-12%,8%,u,-1%,-14%
O=C(OCC(=O)c1ccc[nH]1)c1ccccc1,-11%,-6%,-8%,-1%,1%
CCCCOCCCNC(=S)Nc1ccc(S(=O)(=O)N2CCOCC2)cc1,-20%,1%,-1%,2%,u
O=C(NCc1nc(-c2ccc(C(F)(F)F)cc2)no1)Nc1ccc(OC(F)(F)F)cc1,-15%,-2%,x,-2%,7.9µM*
Cn1nc(C(F)(F)F)c2cc(C(=O)Nc3ccc(C(F)(F)F)cc3)sc21,u,6%,x,0%,28µM*
O=C1/C(=C\c2ccco2)CCC/C1=C\c1ccco1,-26%,9%,18µM*,0%,u
CCOC(=O)C1=C(CN(C)Cc2ccccc2)NC(=O)NC1c1ccc(OC(C)C)cc1 (stereo not given),-21%,-1%,u,-1%,3%
Cc1cccc(-n2c(=O)c3ccccc3n(Cc3ccccc3)c2=O)c1,-12%,4%,-9%,-8%,-5%
O=C(N/N=C\c1ccc(Sc2ccccn2)o1)c1cccc(F)c1,-12%,-4%,-2%,0%,-9%
COc1ccc(Cl)cc1N=Nc1ncc[nH]1,-19%,9%,13µM*,-3%,-13%
CCc1ccccc1NC(=O)N1CCN(c2nnc(C)c3c(C)n(-c4ccccc4)nc23)CC1,9%,-2%,-1%,-15%,12%
COc1ccc(NC(=O)c2c(NCc3cccs3)sc3c2CCCC3)cc1,u,-9%,u,-1%,-10%
CCN1C(=O)[C@@H]2[C@H]3C(=CC[C@@H]2C1=O)C1(OCCCO1)[C@H]1O[C@@H]1[C@H]3O,u,0%[11.2 µM],2.8µM*,0%[11.2 µM],u
O=C1C(Nc2ccccc2)=CC(=O)c2ncccc21,u,4%,14µM*,-9%,u
CCc1ccc(C(=O)c2cn(CC(=O)NCCc3ccc(OC)c(OC)c3)c3nc(C)ccc3c2=O)cc1,-24%,-7%,u,0%,-15%
Nc1cccn2c(-c3ccc(Cl)c(Cl)c3)cnc12,u,-1%,13µM*,-4%,-6%
CCC(=O)N1CCc2cc(Br)cc(S(=O)(=O)N3CCCC(C(=O)N(C)c4ccc(Br)cc4)C3)c21 (stereo not given),-3%,-4%,-11%,178µM*[quencher],14%
CCNc1ccc(Br)cc(C(=O)/C=C/c2ccc(Cl)cc2Cl)c1=O,-29%,-3%,16µM*,-2%,-15%
